# PubChem BioAssay
# Values joined by “and” are separate entries in the source; they are usually repeats but may differ in a detail not shown here. Equal values may be shown once. Active and inactive are the calls of the source.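 Rule for the calls, unless noted: active = thallium flux through the channel raised or lowered by more than 3 SD from vehicle-only wells, actives on both sides; inactive = the rest.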
# Legend:
# [1] = sensitizers of A549 cells to miR-34 induction, primary screen, imaging, A549 dox-inducible miR-34, nuclei and caspase counts (AID 1347080;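 active = compounds whose cell count with miR-34 switched on is under 0.7 times the count with it off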); conditions: A549 miR-34 inducible, Hoechst nuclei count, 48 h
# [2] = survival rescue of mitochondrial mutant cells in low glucose, primary screen, MELAS cybrids, Rieske KO mouse fibroblasts, CellTiter-Glo (AID 1508586;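 active = mean z-score across replicates of 1.96 or higher in either the MELAS or the Rieske mutant cell line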;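 note: z relative to plate mean and SD of compound and empty wells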)
# [3] = viability rescue of complex I mutant cybrids, primary screen, cell-based, galactose medium, ATP luminescence (AID 1645843;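 active = z-score of at least 1.8 in each of two replicates, scored against plate mean and spread of sample wells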;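 note: positive z means more ATP and so rescue of galactose-driven cybrid death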); conditions: complex I mutant cybrid cells, 72 h, stronger effect = higher value
# F380Y = experiment: modulators of BK channel variants, profiling panel, selectivity assay, cell-based, U2OS BacMam, thallium flux, beta subunits (AID 1259406); conditions: at 30 µM;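 note: initial slope of Thallos dye fluorescence rise after thallium is added; log ratio against the mean of 0.3% DMSO vehicle wells on the same plate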
# F380Y/beta1 = experiment: as above; conditions: at 30 µM
# F380Y/beta2Delta = experiment: as above; conditions: at 30 µM
# F380Y/beta4 = experiment: as above; conditions: at 30 µM
# [4] = target: Calcium-activated potassium channel subunit alpha-1 (Homo sapiens) + Leucine-rich repeat-containing protein 26 (Homo sapiens) (UniProt Q12791+Q2I0M4); experiment: as above; conditions: F380Y/Slo1WT/gamma1, at 30 µM
# R275C = experiment: as above; conditions: at 30 µM
# R275C/beta1 = experiment: as above; conditions: at 30 µM
# R275C/beta2Delta = experiment: as above; conditions: at 30 µM
# R275C/beta4 = experiment: as above; conditions: at 30 µM
# R275C/Slo1WT/beta2 = experiment: as above; conditions: at 30 µM
# [5] = liver-stage malaria parasite growth inhibition, primary screen, cell-based, HepG2, luciferase luminescence, HepG2 viability (AID 624349; in the data active = parasite load remaining mostly below about 12%, no sharp cut-off; inactive = mostly above about 10%;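 note: 100% = mean of DMSO negative control wells on the same plate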); conditions: P. berghei liver stage in HepG2, luciferase luminescence, concentration not given here; parasite load remaining: stronger effect = lower value; viability: measured here: HepG2 viability without parasites
# [6] = Cy5 fluorescence interference with SSB-bound oligo, artefact control for HCV NS3 helicase inhibitor project, biochemical, NIH Clinical Collection, E. coli SSB (AID 743268; call rule not given here)
# [7] = system: Hepatitis C virus NS3 helicase; experiment: HCV NS3 helicase inhibitors, primary screen, biochemical, fluorescence polarization, NIH Clinical Collection (AID 743270; call rule not given here); conditions: NS3 helicase binding to Cy5-dT15 DNA, stronger effect = higher value, concentration not given here
# [8] = target: Single-stranded DNA-binding protein (Escherichia coli (strain K12)) (UniProt P0AGE0); experiment: E. coli SSB displacement from DNA, counter-screen for HCV NS3 helicase inhibitor project, biochemical, fluorescence polarization, NIH Clinical Collection (AID 743271; in the data active = inhibition above about 28%); conditions: stronger effect = higher value, concentration not given here
# [9] = fluorescence interference in NS3h assay format, artefact control for HCV NS3 helicase inhibitor project, biochemical, NIH Clinical Collection (AID 743272; call rule not given here;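 note: HCV NS3 helicase with a Cy5 labelled single stranded DNA probe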); conditions: fluorescence interference counterscreen, stronger effect = lower value
# [10] = modulation of C. elegans fzo-1 (AID 1259413; call rule not given here;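 note: fzo-1 mutant C. elegans worms in liquid wells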); conditions: C. elegans fzo-1 modulator screen, mean read-out; stronger effect = higher value
# [11] = stronger effect = lower value, cell number ratio, induced over uninduced
# [12] = measured here: relative caspase fold change +Dox/-Dox
# [13] = measured here: total cells with miR-34 induction, stronger effect = lower value
# [14] = measured here: total cells without miR-34 induction
# [15] = MELAS cybrid survival, CellTiter-Glo 48 h, stronger effect = higher value
# [16] = Rieske KO mouse fibroblast survival, CellTiter-Glo 72 h
# Sequence of Calcium-activated potassium channel subunit alpha-1 (Homo sapiens) + Leucine-rich repeat-containing protein 26 (Homo sapiens) (Q2I0M4 whole entry, looked up, one chain of several): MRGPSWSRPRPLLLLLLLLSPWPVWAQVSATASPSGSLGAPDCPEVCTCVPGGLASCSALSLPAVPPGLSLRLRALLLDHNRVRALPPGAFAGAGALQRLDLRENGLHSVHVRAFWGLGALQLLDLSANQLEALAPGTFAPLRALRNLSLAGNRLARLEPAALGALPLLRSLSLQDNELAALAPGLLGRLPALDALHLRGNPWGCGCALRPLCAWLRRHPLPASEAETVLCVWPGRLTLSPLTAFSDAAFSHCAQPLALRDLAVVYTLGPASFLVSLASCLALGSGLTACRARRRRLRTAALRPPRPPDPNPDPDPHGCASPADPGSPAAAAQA
compound,measurement,setting,value
O=C(O)Cc1ccc([N+](=O)[O-])cc1,fold change,[1]; [11],0.849 (inactive)
same,fold change,[1]; [12],0.69
same,cell count,[1]; [13],8560
same,cell count,[1]; [14],10100
same,z-score,[2]; [15],-0.276 (inactive)
same,z-score,[2]; [16],-0.17
same,z-score,[3],0.95 (inactive)
same,log fold change Tl+ flux,F380Y,-0.0269 (inactive)
same,log fold change Tl+ flux,F380Y/beta1,-0.0396 (inactive)
same,log fold change Tl+ flux,F380Y/beta2Delta,-0.012 (inactive)
same,log fold change Tl+ flux,F380Y/beta4,-0.00207 (inactive)
same,log fold change Tl+ flux,[4],-0.0215 (inactive)
same,log fold change Tl+ flux,R275C,-0.0145 (inactive)
same,log fold change Tl+ flux,R275C/beta1,-0.00497 (inactive)
same,log fold change Tl+ flux,R275C/beta2Delta,0.00238 (inactive)
same,log fold change Tl+ flux,R275C/beta4,-0.00439 (inactive)
same,log fold change Tl+ flux,R275C/Slo1WT/beta2,0.0202 (inactive)
C=C1/C(=C\C=C2/CCC[C@]3(C)[C@@H]([C@H](C)/C=C/[C@@H](O)C4CC4)CC[C@@H]23)C[C@@H](O)C[C@@H]1O,parasite load remaining,[5],78.1% (inactive) and 40.9% (inactive)
same,viability,[5],69.5% and 101%
same,fluorescence ratio,[6],0.98 (inactive)
same,inhibition,[7],-1.98% (inactive)
same,inhibition,[8],2.98% (inactive)
same,fluorescence ratio,[9],0.97 (inactive)
same,fold change,[1]; [11],1.11 (inactive) and 0.946 (inactive)
same,fold change,[1]; [12],1.34 and 1.48
same,cell count,[1]; [13],6690 and 9180
same,cell count,[1]; [14],6000 and 9710
same,z-score,[2]; [15],0.67 (inactive) and -0.148 (inactive)
same,z-score,[2]; [16],-0.0393 and -0.0428
same,z-score,[3],-0.655 (inactive) and -0.545 (inactive)
same,log fold change Tl+ flux,F380Y,0.0327 (inactive)
same,log fold change Tl+ flux,F380Y/beta1,0.217 (active)
same,log fold change Tl+ flux,F380Y/beta2Delta,0.0454 (inactive)
same,log fold change Tl+ flux,F380Y/beta4,0.0579 (inactive)
same,log fold change Tl+ flux,[4],0.0831 (inactive)
same,log fold change Tl+ flux,R275C,-0.0334 (inactive)
same,log fold change Tl+ flux,R275C/beta1,0.143 (active)
same,log fold change Tl+ flux,R275C/beta2Delta,-0.0353 (inactive)
same,log fold change Tl+ flux,R275C/beta4,0.0276 (inactive)
same,log fold change Tl+ flux,R275C/Slo1WT/beta2,0.00965 (inactive)
O=C(O[C@H]1[C@H](Oc2ccccc2COC(=O)C2(O)C=CCCC2=O)O[C@H](CO)[C@@H](O)[C@@H]1O)c1ccccc1 (some centres undefined),parasite load remaining,[5],48.8% (inactive)
same,viability,[5],72.8%
same,fluorescence ratio,[6],1 (inactive)
same,inhibition,[7],-0.22% (inactive)
same,inhibition,[8],-2.76% (inactive)
same,fluorescence ratio,[9],0.99 (inactive)
same,mean signal,[10],249 (inactive)
same,log fold change Tl+ flux,F380Y,0.0202 (inactive)
same,log fold change Tl+ flux,F380Y/beta1,0.0124 (inactive)
same,log fold change Tl+ flux,F380Y/beta2Delta,-0.0274 (inactive)
same,log fold change Tl+ flux,F380Y/beta4,0.0177 (inactive)
same,log fold change Tl+ flux,[4],-0.0394 (inactive)
same,log fold change Tl+ flux,R275C,0.00346 (inactive)
same,log fold change Tl+ flux,R275C/beta1,0.0475 (inactive)
same,log fold change Tl+ flux,R275C/beta2Delta,0.0175 (inactive)
same,log fold change Tl+ flux,R275C/beta4,0.0193 (inactive)
same,log fold change Tl+ flux,R275C/Slo1WT/beta2,0.0101 (inactive)
CC(=CCC1=C(C)C(=O)c2ccccc2C1=O)CCCC(C)CCCC(C)CCCC(C)C (centres undefined),parasite load remaining,[5],49.5% (inactive)
same,viability,[5],97.8%
same,fluorescence ratio,[6],1.04 (inactive)
same,inhibition,[7],-1.36% (inactive)
same,inhibition,[8],3.34% (inactive)
same,fluorescence ratio,[9],0.97 (inactive)
same,fold change,[1]; [11],1.25 (inactive)
same,fold change,[1]; [12],2.78
same,cell count,[1]; [13],7560
same,cell count,[1]; [14],6060
same,z-score,[3],-1.38 (inactive)
same,log fold change Tl+ flux,F380Y,-0.0115 (inactive)
same,log fold change Tl+ flux,F380Y/beta1,0.045 (inactive)
same,log fold change Tl+ flux,F380Y/beta2Delta,0.0296 (inactive)
same,log fold change Tl+ flux,F380Y/beta4,0.0448 (inactive)
same,log fold change Tl+ flux,[4],0.0507 (inactive)
same,log fold change Tl+ flux,R275C,0.0242 (inactive)
same,log fold change Tl+ flux,R275C/beta1,0.0513 (inactive)
same,log fold change Tl+ flux,R275C/beta2Delta,0.0188 (inactive)
same,log fold change Tl+ flux,R275C/beta4,0.0575 (inactive)
same,log fold change Tl+ flux,R275C/Slo1WT/beta2,-0.0288 (inactive)
c1ccc(-c2ccccn2)nc1,fold change,[1]; [11],0.97 (inactive)
same,fold change,[1]; [12],1.38
same,cell count,[1]; [13],9830
same,cell count,[1]; [14],10100
same,z-score,[3],0.54 (inactive)
same,log fold change Tl+ flux,F380Y,-0.0156 (inactive)
same,log fold change Tl+ flux,F380Y/beta1,-0.0247 (inactive)
same,log fold change Tl+ flux,F380Y/beta2Delta,0.0286 (inactive)
same,log fold change Tl+ flux,F380Y/beta4,0.0375 (inactive)
same,log fold change Tl+ flux,[4],0.0137 (inactive)
same,log fold change Tl+ flux,R275C,0.0175 (inactive)
same,log fold change Tl+ flux,R275C/beta1,-0.0449 (inactive)
same,log fold change Tl+ flux,R275C/beta2Delta,0.0381 (inactive)
same,log fold change Tl+ flux,R275C/beta4,-0.011 (inactive)
same,log fold change Tl+ flux,R275C/Slo1WT/beta2,0.000803 (inactive)
CC12CCC(=O)C=C1CCC1C2CCC2(C)C1CCC2(O)C(=O)CO (centres undefined),parasite load remaining,[5],47.2% (inactive)
same,viability,[5],63.5%
same,fluorescence ratio,[6],0.91 (inactive)
same,inhibition,[7],-4.59% (inactive)
same,inhibition,[8],1.18% (inactive)
same,fluorescence ratio,[9],0.84 (inactive)
same,mean signal,[10],241 (inactive)
same,fold change,[1]; [11],1.28 (inactive)
same,fold change,[1]; [12],1.98
same,cell count,[1]; [13],7560
same,cell count,[1]; [14],5920
same,z-score,[3],0.28 (inactive)
same,log fold change Tl+ flux,F380Y,-0.0107 (inactive)
same,log fold change Tl+ flux,F380Y/beta1,0.000378 (inactive)
same,log fold change Tl+ flux,F380Y/beta2Delta,0.0311 (inactive)
same,log fold change Tl+ flux,F380Y/beta4,0.00388 (inactive)
same,log fold change Tl+ flux,[4],0.0303 (inactive)
same,log fold change Tl+ flux,R275C,0.029 (inactive)
same,log fold change Tl+ flux,R275C/beta1,-0.042 (inactive)
same,log fold change Tl+ flux,R275C/beta2Delta,-0.0755 (inactive)
same,log fold change Tl+ flux,R275C/beta4,-0.0135 (inactive)
same,log fold change Tl+ flux,R275C/Slo1WT/beta2,-0.0119 (inactive)
Nc1ncnc2c1ncn2[C@@H]1O[C@H](CO)C[C@@H]1O,parasite load remaining,[5],137% (inactive)
same,viability,[5],93.2%
same,fluorescence ratio,[6],0.96 (inactive)
same,inhibition,[7],-2.77% (inactive)
same,inhibition,[8],2.21% (inactive)
same,fluorescence ratio,[9],0.87 (inactive)
same,mean signal,[10],230 (inactive)
same,log fold change Tl+ flux,F380Y,0.0402 (inactive)
same,log fold change Tl+ flux,F380Y/beta1,0.0107 (inactive)
same,log fold change Tl+ flux,F380Y/beta2Delta,-0.0103 (inactive)
same,log fold change Tl+ flux,F380Y/beta4,0.0334 (inactive)
same,log fold change Tl+ flux,[4],0.00963 (inactive)
same,log fold change Tl+ flux,R275C,-0.0453 (inactive)
same,log fold change Tl+ flux,R275C/beta1,-0.0213 (inactive)
same,log fold change Tl+ flux,R275C/beta2Delta,0.0189 (inactive)
same,log fold change Tl+ flux,R275C/beta4,-0.00206 (inactive)
same,log fold change Tl+ flux,R275C/Slo1WT/beta2,0.0268 (inactive)
CC(COc1ccccc1Cc1ccccc1)N1CCCCC1 (centres undefined),parasite load remaining,[5],25.1% (inactive)
same,viability,[5],82.3%
same,fluorescence ratio,[6],1.04 (inactive)
same,inhibition,[7],-2.77% (inactive)
same,inhibition,[8],3.75% (inactive)
same,fluorescence ratio,[9],1.01 (inactive)
same,mean signal,[10],222 (inactive)
same,fold change,[1]; [11],0.815 (inactive)
same,fold change,[1]; [12],2.34
same,cell count,[1]; [13],6390
same,cell count,[1]; [14],7840
same,z-score,[3],-1.81 (inactive)
same,log fold change Tl+ flux,F380Y,0.0907 (inactive)
same,log fold change Tl+ flux,F380Y/beta1,0.236 (active)
same,log fold change Tl+ flux,F380Y/beta2Delta,-0.0416 (inactive)
same,log fold change Tl+ flux,F380Y/beta4,0.194 (active)
same,log fold change Tl+ flux,[4],-0.0112 (inactive)
same,log fold change Tl+ flux,R275C,-0.246 (active)
same,log fold change Tl+ flux,R275C/beta1,0.252 (active)
same,log fold change Tl+ flux,R275C/beta2Delta,0.0368 (inactive)
same,log fold change Tl+ flux,R275C/beta4,-0.00829 (inactive)
same,log fold change Tl+ flux,R275C/Slo1WT/beta2,-0.0412 (inactive)
